rCAG RNA binder: molecules binding r(CAG) RNA repeats; r(CAG) RNA repeat, TO-PRO-1 dye displacement fluorescence; inhibition, % at 3 µM; 370,000 compounds, 1.3% hits; AID 651821;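 active means inhibition above the plate cutoff, the mean of all test compounds on that plate plus 3 SD, cut at about 35% in these data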;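 further: higher means more dye released from RNA so lower well fluorescence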
MsrA inhibitor: inhibits bovine methionine sulfoxide reductase A; 360,000 compounds, 0.75% hits; purified bovine MsrA, absorbance read-out; inhibition, % at 15.5 µM; AID 651718
bovine MsrA act: activators of bovine methionine sulfoxide reductase A; 360,000 compounds, 0.3% hits; activation, % at 10.6 µM; purified bovine MsrA, absorbance read-out; AID 602163; in the data active means activation above about 7.5%
sPLA2-III inh: Blocks human group III sPLA2 activity | Q9NZ20 | QFRET BODIPY PC-A2 liposome hydrolysis, fluorescence | inhibition, % at 12.2 µM | 370,000 compounds, 0.56% hits | AID 743126;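 active means inhibition above mean plus 3 SD of compounds lying within the high and low control bounds, cut at about 19% in these data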
Target sequence (Q9NZ20 whole entry, looked up): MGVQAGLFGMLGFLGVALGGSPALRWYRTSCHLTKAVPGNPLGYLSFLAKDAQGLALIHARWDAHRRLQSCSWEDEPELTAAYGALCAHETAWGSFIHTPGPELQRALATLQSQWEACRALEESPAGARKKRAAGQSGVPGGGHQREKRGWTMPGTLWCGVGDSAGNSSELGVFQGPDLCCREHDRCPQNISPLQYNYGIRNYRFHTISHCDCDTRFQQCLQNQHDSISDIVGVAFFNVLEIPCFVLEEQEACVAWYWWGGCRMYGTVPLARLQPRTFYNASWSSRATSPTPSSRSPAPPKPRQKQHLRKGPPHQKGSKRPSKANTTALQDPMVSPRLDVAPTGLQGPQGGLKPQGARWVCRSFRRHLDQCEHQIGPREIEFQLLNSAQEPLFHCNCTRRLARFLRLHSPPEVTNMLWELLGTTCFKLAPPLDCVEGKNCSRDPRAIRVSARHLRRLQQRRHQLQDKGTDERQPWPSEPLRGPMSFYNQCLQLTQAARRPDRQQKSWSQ
MsrA conf: confirmation of bovine MsrA inhibitors; purified bovine MsrA, absorbance read-out; AID 651822; inhibition, % at 15.5 µM; shares compounds with MsrA inhibitor; 2,300 compounds, 41% hits;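 further: coupled to thioredoxin reductase with NADPH and selenocystamine and DMSO as substrate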
Hits are given with their value; 0 = inactive; - = not tested or not shown. This is a sample that favours compounds with a hit; in the whole collection about 2.8% have one here. Unless noted, no stated cut-off is given here; in the data, active means inhibition above about 4.5%; inactive means the rest.

SMILES | rCAG RNA binder | MsrA inhibitor | bovine MsrA act | sPLA2-III inh | MsrA conf
CN1/C(=C\C=O)C(C)(C)c2ccccc21 | 0 | 6.8 | 0 | 0 | 6.0
Cc1nc2c(OCc3ccccc3)cccn2c1N(C)C(=O)C1CCCCC1 | 0 | 0 | 0 | 0 | -
COCCNC(=S)N/N=C/c1ccc(N2CCOCC2)cc1 | 0 | 8.1 | 0 | 0 | 5.9
COc1ccccc1-n1c(C)cc(/C=C2\C(=N)N3N=C(CC(=O)N4CCOCC4)SC3=NC2=O)c1C | 0 | 5.3 | 0 | 0 | 0
C[C@H](CO)N1C[C@H](C)[C@@H](CN(C)Cc2ccncc2)Oc2c(NS(=O)(=O)c3ccc(F)cc3)cccc2C1=O | 0 | 0 | 0 | 0 | -
CC1=N/C(=C\c2ccc3c(c2)OCO3)C(=O)N1c1ccc(C(=O)O)cc1 | 0 | 5.6 | 0 | 0 | 0
COc1nccnc1NS(=O)(=O)c1ccc(NS(=O)(=O)c2ccc(NC(C)=O)cc2)cc1 | 0 | 0 | 0 | 0 | -
CC1=C(C(=O)c2ccccc2)C(c2ccc(O)cc2)NC(=S)N1 (configuration not stated) | 0 | 5.4 | 0 | 0 | 0
O=C(NNc1nc2ccccc2s1)Nc1ccc(F)cc1 | 0 | 0 | 0 | 0 | -
O=C(N/N=C/c1ccc2c(c1)OCO2)c1ccc(NS(=O)(=O)c2cccs2)cc1 | 0 | 5.7 | 0 | 0 | 7.5
Cc1ccc(/C=N/N=C2/NC(=O)CS2)o1 | 0 | 5.5 | 0 | 0 | 0
O=C(CSCc1ccc(Cl)cc1Cl)Nc1ccc(O)cc1C(=O)O | 0 | 0 | 0 | 0 | -
Cn1c(N)c(C(=O)Nc2c(Cl)cccc2Cl)sc1=S | 0 | 0 | 0 | 0 | -
COc1ccc(N=Cc2ccc(N(CCC#N)CCC#N)cc2)cc1 | 0 | 4.9 | 0 | 0 | 4.9
C/C(=N/NC(=O)c1ccoc1C)c1ccc(N2CCOCC2)cc1 | 0 | 0 | 0 | 0 | -
N#Cc1ccc(C23CC4(C2)[C@H](CN(Cc2cccnc2)[C@@H]4c2ccccc2)C3c2ccccc2)cc1 (some centres not stated) | 0 | 0 | 0 | 0 | -
O=C(N/N=C/c1ccc(N2CCOCC2)s1)c1ccc(NS(=O)(=O)c2cccs2)cc1 | 0 | 4.7 | 0 | 0 | 0
CC(C)(C)NC(=O)C(c1cc2ccccc2o1)n1c(=O)c(-c2ccco2)nc2ccccc21 (configuration not stated) | 0 | 0 | - | 0 | -
Cc1n[nH]c(=O)c2c(NC(=O)CSc3ccc(Br)cc3)oc(C)c12 | 0 | 0 | 0 | 0 | -
CCC(=O)Nc1cccc(NC(=S)NC(=O)c2ccc(Cl)cc2)c1 | 0 | 0 | 0 | 0 | -
Cc1c(C)c2ccc(OCC(=O)N[C@@H](Cc3ccccc3)C(=O)O)cc2oc1=O | 0 | 0 | 0 | 0 | -
O=C(Cc1nnc(NC(=O)Nc2ccccc2)s1)Nc1ccccc1 | 0 | 0 | 0 | 0 | -
Cn1cccc1C(=O)Nc1ccc(N2CCOCC2)cc1 | 0 | 0 | 0 | 0 | -
O=C(N/N=C/c1cccnc1)/C(=C\c1cccs1)NC(=O)c1ccccc1 | 0 | 7.3 | 0 | 0 | 4.7
CC(SC1=NCCN1S(=O)(=O)c1ccc(F)cc1)c1ccccc1 (configuration not stated) | 0 | 0 | 0 | 0 | -
SMILES | rCAG RNA binder | MsrA inhibitor | bovine MsrA act | sPLA2-III inh | MsrA conf
CCc1cc(=O)oc2c(C)c(O)c(CN3CCCCC3)cc12 | 0 | 5.4 | 0 | 0 | 0
O=Cc1ccc(-c2cccs2)s1 | 0 | 0 | 0 | 0 | -
O=C(c1ccc(F)cc1)C1CCN(C(=O)Nc2ccc(F)cc2F)CC1 | 0 | 0 | 0 | 0 | -
COc1ccccc1/C=N/NC(=O)c1sc(C)nc1C | 0 | 5.1 | 0 | 0 | 0
Cc1nc2scc(-c3cccs3)c2c(=O)n1-n1cccc1 | 0 | 15 | 0 | 0 | 10
CC1CCc2c(sc(NC(=O)c3ccccc3C(=O)O)c2C#N)C1 (configuration not stated) | 0 | 0 | 0 | 0 | -
CCOC(=O)C1CCCN(C(=O)c2cnn3c(C(F)(F)F)cc(-c4ccccc4)nc23)C1 (configuration not stated) | 0 | 5.3 | 0 | 0 | 0
O=C(NCc1ccc(-c2nc3ccccc3s2)cc1)c1cc2ccccc2o1 | 0 | 0 | 0 | 0 | -
C(=C\c1nc2ccccc2[nH]1)/c1ccccc1 | 0 | 4.7 | 0 | 0 | 0
CCOC(=O)c1c(C)[nH]c(NC(=O)Nc2ccc(NC(C)=O)cc2)c1C | 0 | 0 | 0 | 0 | -
Cc1onc(-c2ccccc2Cl)c1C(=O)N1CCCCC1C(=O)O (configuration not stated) | 0 | 0 | 0 | 0 | -
c1ccc(CN2CCN(CCOCCOc3cccc4ccccc34)CC2)cc1 | 0 | 0 | 0 | 0 | -
Cc1cc(/C=C(/C#N)c2cccc(F)c2)c(C)n1-c1cccnc1 | 0 | 26 | 0 | 0 | 27
N#Cc1c(N(CCO)CCO)nc(N)c2c(N)nc3c(c12)CC(=O)N3Cc1cccs1 | - | - | 0 | - | -

Screening results (PubChem)
